Data published in PubChem BioAssay (EPA / NIEHS).
Inconclusive results are not listed. The source made the active and inactive calls. How the source made its calls, unless noted: active means hit-call score of the fitted dose curve at least 0.9, where 1 is the maximum; inactive means score below 0.9.

Key:
[1] = ATG_TAL_CIS: Attagene CIS-FACTORIAL HepG2 Assay for human TAL Basal Promoter (AID 2282966); settings: HepG2 Attagene cis-factorial TAL promoter reporter; actives raise or lower the signal;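 further: background control endpoint measuring basal TAL promoter reporter mRNA not a specific factor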
Procedure, shortened: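 Human hepatoma HepG2 cells, transfected with promoter-regulated reporter units, were treated 24 h. Reporter transcript levels, measured through RT-PCR and capillary electrophoresis, were fitted for gain or loss relative to DMSO.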

[2] = ATG_TGFb_CIS: Attagene CIS-FACTORIAL HepG2 Assay for human Transforming Growth Factor (TGF) (AID 2282967); settings: HepG2 Attagene CIS TGFb reporter, mRNA transcription; actives raise or lower the signal
Procedure, shortened: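 Multiplexed cis-reporter HepG2 system, 24 h treatment; mRNA induction read by fluorescence after RT-PCR and CE; DMSO negative control, bidirectional curve fitting.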

[3] = ATG_VDRE_CIS: Attagene CIS-FACTORIAL HepG2 Assay for human Vitamin D Receptor Element (VDRE) (AID 2282968); settings: HepG2 VDRE cis-reporter transcription, actives raise or lower the signal
Procedure, shortened: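 Transfected HepG2 reporter cells, chemical treatment 24 h. RNA isolated, cDNA amplified with reporter-specific primers, products analysed by capillary electrophoresis. Endpoint fitted in both directions versus DMSO.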

[4] = molecular target: X-box-binding protein 1 (Homo sapiens) (UniProt P17861); test: ATG_Xbp1_CIS: Attagene CIS-FACTORIAL HepG2 Assay for human X-box Binding Protein 1 (XBP1) (AID 2282972); settings: HepG2 XBP1 cis-element reporter, Attagene multiplex; actives raise or lower the signal
X-box-binding protein 1 (Homo sapiens), sequence (P17861 whole entry, looked up): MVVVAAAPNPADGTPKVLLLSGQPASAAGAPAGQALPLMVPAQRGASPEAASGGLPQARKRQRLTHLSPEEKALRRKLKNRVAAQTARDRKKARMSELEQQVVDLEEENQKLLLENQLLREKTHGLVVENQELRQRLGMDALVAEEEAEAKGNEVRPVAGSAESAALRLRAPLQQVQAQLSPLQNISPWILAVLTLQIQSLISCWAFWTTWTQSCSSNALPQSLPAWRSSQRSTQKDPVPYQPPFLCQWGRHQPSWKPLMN
Procedure, shortened: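 Multiplexed cis-reporter readout in transfected HepG2 liver cells. Exposure lasted 24 hours. Activity in either direction was fitted against DMSO as negative control and baseline.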

[5] = ATG_M_19_TRANS: Attagene TRANS-FACTORIAL HepG2 Assay for M19 Transcription Factor (Internal Marker) (AID 2282974; active means hit-call score of the fitted dose curve at least 0.9, where 1 is the maximum); settings: HepG2 Attagene TRANS-FACTORIAL M19 internal marker reporter
Procedure, shortened: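 Background-control readout: after 24 h chemical exposure of transfected HepG2 carrying GAL4-driven reporter units, RNA was reverse-transcribed, amplified, fluorescently labeled and sized by capillary electrophoresis; gain-of-signal fit against DMSO.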

[6] = molecular target: Glucocorticoid receptor (Homo sapiens) (UniProt P04150); test: ATG_GR_TRANS: Attagene TRANS-FACTORIAL HepG2 Assay for human Glucocorticoid Receptor (GR) (AID 2282978; active means hit-call score of the fitted dose curve at least 0.9, where 1 is the maximum;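 further: activators score as hits since higher reporter transcript over DMSO is fitted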); settings: HepG2 Attagene TRANS GR reporter, mRNA transcription
Glucocorticoid receptor (Homo sapiens), sequence (P04150 whole entry, looked up, the tested form may be a part): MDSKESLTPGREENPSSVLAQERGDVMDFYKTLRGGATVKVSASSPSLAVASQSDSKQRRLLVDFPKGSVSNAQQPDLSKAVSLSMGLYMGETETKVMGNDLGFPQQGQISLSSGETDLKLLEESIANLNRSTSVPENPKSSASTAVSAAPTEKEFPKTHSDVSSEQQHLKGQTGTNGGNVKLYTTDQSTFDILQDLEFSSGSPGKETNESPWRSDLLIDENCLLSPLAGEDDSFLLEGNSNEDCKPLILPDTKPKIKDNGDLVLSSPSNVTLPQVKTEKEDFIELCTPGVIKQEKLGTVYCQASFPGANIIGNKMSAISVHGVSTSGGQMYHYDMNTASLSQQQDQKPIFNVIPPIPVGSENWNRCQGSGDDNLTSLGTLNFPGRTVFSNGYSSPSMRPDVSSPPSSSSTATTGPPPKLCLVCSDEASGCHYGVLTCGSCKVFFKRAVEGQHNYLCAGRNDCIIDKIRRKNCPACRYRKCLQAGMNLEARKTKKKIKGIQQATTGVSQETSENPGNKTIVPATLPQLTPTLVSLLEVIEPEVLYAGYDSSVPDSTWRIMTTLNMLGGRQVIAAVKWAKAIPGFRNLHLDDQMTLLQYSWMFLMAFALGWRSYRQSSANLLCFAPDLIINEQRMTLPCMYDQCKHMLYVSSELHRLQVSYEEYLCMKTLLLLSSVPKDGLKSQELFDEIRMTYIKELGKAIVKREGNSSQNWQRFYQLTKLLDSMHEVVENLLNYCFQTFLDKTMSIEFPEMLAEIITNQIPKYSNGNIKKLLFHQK
Procedure, shortened: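 Readout is reporter transcript from a chimeric GR-Gal4 acting on GAL4-UAS in transfected human HepG2 liver cells after 24 h exposure, quantified by RT-PCR and capillary electrophoresis. Activation fitted upward against DMSO.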

[7] = molecular target: Oxysterols receptor LXR-alpha (Homo sapiens) (UniProt Q13133); test: ATG_LXRa_TRANS: Attagene TRANS-FACTORIAL HepG2 Assay for human Liver X Receptor alpha (LXRa) (AID 2282980; active means hit-call score of the fitted dose curve at least 0.9, where 1 is the maximum); settings: HepG2 Attagene TRANS reporter, LXRa transactivation
Oxysterols receptor LXR-alpha (Homo sapiens), sequence (Q13133 whole entry, looked up, the tested form may be a part): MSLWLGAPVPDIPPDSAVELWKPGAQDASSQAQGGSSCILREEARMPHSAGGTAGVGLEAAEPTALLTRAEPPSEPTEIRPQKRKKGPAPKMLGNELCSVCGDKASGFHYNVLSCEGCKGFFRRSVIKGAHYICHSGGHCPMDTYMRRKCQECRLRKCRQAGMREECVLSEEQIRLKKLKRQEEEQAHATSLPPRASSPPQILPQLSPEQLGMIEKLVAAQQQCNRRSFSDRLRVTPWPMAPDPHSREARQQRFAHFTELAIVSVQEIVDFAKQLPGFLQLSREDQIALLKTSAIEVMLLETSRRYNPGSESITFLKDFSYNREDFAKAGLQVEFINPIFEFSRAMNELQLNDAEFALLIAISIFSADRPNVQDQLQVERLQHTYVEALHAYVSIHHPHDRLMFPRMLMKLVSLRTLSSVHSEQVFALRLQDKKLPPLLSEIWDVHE
Procedure, shortened: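 In this multiplexed TRANS system, compounds act on HepG2 cells carrying GAL4-UAS reporter units and a receptor-GAL4 fusion for 24 h. Induced reporter RNA is amplified, fluorescently labelled and sized by capillary electrophoresis, with DMSO as baseline.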

[8] = molecular target: Oxysterols receptor LXR-beta (Homo sapiens) (UniProt P55055); test: ATG_LXRb_TRANS: Attagene TRANS-FACTORIAL HepG2 Assay for human Liver X Receptor beta (LXRb) (AID 2282981; active means hit-call score of the fitted dose curve at least 0.9, where 1 is the maximum); settings: HepG2 Attagene TRANS GAL4-LXRb reporter, mRNA
Oxysterols receptor LXR-beta (Homo sapiens), sequence (P55055 whole entry, looked up, the tested form may be a part): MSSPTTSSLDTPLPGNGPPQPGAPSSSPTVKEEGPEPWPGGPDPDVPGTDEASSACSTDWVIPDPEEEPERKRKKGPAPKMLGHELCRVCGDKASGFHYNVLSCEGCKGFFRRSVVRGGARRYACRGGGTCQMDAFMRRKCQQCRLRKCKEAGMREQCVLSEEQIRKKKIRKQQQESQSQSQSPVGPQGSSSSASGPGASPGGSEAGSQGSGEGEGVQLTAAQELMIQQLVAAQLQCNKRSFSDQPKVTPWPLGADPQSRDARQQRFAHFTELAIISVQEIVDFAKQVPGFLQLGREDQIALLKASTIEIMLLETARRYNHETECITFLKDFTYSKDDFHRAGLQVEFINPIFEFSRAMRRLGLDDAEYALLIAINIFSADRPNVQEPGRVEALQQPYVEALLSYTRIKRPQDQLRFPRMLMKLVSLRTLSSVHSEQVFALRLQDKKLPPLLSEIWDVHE
Procedure, shortened: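 Liver-derived HepG2 cells transfected with Gal4-responsive reporters were dosed for 24 h. Activation was scored as rise in reporter mRNA, by RT-PCR and capillary electrophoresis, above DMSO baseline.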

[9] = molecular target: Hepatocyte nuclear factor 4-alpha (Homo sapiens) (UniProt P41235); test: ATG_HNF4a_TRANS: Attagene TRANS-FACTORIAL HepG2 Assay for human Hepatocyte Nuclear Factor 4 alpha (HNF4a) (AID 2282982; active means hit-call score of the fitted dose curve at least 0.9, where 1 is the maximum); settings: HepG2 HNF4a transactivation reporter, mRNA readout
Hepatocyte nuclear factor 4-alpha (Homo sapiens), sequence (P41235 whole entry, looked up, the tested form may be a part): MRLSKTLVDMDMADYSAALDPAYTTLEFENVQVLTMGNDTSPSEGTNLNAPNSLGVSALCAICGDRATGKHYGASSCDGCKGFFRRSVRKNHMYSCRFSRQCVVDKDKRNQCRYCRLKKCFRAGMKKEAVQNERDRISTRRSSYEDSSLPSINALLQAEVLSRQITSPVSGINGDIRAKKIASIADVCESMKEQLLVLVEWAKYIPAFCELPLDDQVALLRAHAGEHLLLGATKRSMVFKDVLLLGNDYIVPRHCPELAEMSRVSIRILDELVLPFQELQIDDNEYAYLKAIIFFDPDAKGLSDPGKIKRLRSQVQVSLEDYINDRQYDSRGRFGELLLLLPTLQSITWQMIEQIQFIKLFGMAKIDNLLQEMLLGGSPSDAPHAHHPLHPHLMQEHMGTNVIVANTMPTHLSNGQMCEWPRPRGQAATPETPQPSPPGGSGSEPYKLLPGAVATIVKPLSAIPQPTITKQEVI
Procedure, shortened: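 Using HepG2 liver cells transfected with GAL4-UAS reporter units, chemical-induced mRNA increases were assessed after 24 hours. Fluorescent RT-PCR fragments were separated by capillary electrophoresis and compared with DMSO negative controls.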

[10] = ATG_M_32_TRANS: Attagene TRANS-FACTORIAL HepG2 Assay for M32 Transcription Factor (Internal Marker) (AID 2282984; active means hit-call score of the fitted dose curve at least 0.9, where 1 is the maximum); settings: HepG2 Attagene TRANS M32 internal marker reporter
Procedure, shortened: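 Fluorescence-detected mRNA induction, HepG2 liver cells, 24 h after dosing. Multiple GAL4-UAS reporter units introduced by transient transfection; background-control endpoint analysed for gain of signal against DMSO.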

[11] = molecular target: Nuclear receptor subfamily 4 group A member 2 (Homo sapiens) (UniProt P43354); test: ATG_NURR1_TRANS: Attagene TRANS-FACTORIAL HepG2 Assay for human Nuclear Receptor Related Protein 1 (NURR1) (AID 2282985; active means hit-call score of the fitted dose curve at least 0.9, where 1 is the maximum); settings: HepG2 Attagene TRANS reporter, mRNA readout
Nuclear receptor subfamily 4 group A member 2 (Homo sapiens), sequence (P43354 whole entry, looked up, the tested form may be a part): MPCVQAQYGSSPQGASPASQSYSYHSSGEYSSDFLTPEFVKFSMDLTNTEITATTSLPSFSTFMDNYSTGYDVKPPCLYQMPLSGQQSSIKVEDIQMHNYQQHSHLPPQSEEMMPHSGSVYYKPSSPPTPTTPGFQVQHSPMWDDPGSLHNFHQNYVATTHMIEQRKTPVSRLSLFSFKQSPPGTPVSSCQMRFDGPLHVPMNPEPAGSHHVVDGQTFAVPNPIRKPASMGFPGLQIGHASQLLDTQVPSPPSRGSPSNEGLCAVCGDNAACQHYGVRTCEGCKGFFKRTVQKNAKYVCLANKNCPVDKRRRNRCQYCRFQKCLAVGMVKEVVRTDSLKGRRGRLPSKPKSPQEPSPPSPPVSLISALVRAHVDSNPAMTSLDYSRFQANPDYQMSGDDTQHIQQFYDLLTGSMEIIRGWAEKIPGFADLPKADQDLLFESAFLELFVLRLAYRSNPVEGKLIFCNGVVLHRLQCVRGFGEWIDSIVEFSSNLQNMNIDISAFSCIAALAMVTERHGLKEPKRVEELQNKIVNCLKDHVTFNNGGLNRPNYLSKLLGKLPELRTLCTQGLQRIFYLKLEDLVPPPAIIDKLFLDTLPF
Procedure, shortened: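 Chimeric NR-Gal4 proteins were expressed in human HepG2 cells bearing GAL4-UAS reporter units, and induced reporter mRNA was quantified 24 h post-dosing by RT-PCR and capillary electrophoresis.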

[12] = molecular target: Transcriptional activator Myb (Homo sapiens) (UniProt P10242); test: ATG_Myb_CIS: Attagene CIS-FACTORIAL HepG2 Assay for human Myeloblastosis (Myb) Proto-Oncogene Transcription Factor (AID 2282986); settings: HepG2 Attagene CIS-FACTORIAL Myb reporter transcription; actives raise or lower the signal
Transcriptional activator Myb (Homo sapiens), sequence (P10242 whole entry, looked up): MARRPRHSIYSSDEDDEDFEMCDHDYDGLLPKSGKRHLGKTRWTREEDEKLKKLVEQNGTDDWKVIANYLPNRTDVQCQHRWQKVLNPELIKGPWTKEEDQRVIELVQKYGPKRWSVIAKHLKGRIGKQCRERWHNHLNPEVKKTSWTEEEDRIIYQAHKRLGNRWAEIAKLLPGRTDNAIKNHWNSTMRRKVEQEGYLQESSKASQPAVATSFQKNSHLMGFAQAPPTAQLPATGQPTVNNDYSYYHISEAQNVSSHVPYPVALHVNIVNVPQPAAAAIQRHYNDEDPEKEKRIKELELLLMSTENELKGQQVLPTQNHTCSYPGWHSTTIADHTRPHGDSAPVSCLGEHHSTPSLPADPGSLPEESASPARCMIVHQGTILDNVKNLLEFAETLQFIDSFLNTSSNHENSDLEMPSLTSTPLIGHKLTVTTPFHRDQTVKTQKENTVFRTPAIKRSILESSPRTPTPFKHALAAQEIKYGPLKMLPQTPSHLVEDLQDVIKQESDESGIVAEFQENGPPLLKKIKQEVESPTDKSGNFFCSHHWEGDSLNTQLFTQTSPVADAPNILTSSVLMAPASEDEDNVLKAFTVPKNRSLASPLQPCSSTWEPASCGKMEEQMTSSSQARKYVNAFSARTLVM
Procedure, shortened: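 Reporter mRNA is quantified by RT-PCR and capillary electrophoresis 24 h after dosing HepG2 cells transfected with cis-regulated reporter units, which track endogenous transcription factor activity. Gain and loss of signal are fitted versus DMSO baseline.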

[13] = molecular target: Nuclear respiratory factor 1 (Homo sapiens) (UniProt Q16656); test: ATG_NRF1_CIS: Attagene CIS-FACTORIAL HepG2 Assay for human Nuclear Respiratory Factor 1 (NRF1) Orphan Gene (AID 2282987); settings: HepG2 NRF1 cis-element reporter, Attagene multiplex; actives raise or lower the signal
Nuclear respiratory factor 1 (Homo sapiens), sequence (Q16656 whole entry, looked up): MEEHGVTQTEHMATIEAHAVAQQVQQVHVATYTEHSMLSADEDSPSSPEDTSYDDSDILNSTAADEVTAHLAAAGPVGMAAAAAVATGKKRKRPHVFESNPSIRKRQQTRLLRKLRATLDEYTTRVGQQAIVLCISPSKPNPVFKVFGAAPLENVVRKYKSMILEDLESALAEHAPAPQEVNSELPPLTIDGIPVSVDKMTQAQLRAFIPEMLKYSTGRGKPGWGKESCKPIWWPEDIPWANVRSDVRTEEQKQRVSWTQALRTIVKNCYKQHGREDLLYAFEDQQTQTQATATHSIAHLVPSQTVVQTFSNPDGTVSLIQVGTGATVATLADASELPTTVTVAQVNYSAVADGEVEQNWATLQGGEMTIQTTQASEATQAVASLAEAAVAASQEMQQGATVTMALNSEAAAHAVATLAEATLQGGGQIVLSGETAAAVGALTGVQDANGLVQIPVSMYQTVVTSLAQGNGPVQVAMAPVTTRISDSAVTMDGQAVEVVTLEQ
Procedure, shortened: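 Endogenous NRF1-driven reporter transcription in transfected HepG2 cells after 24 h treatment. Readout: RT-PCR products, 6-FAM labelled and resolved by capillary electrophoresis; changes fitted both directions relative to DMSO.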

[14] = molecular target: Bile acid receptor (Homo sapiens) (UniProt Q96RI1); test: ATG_FXR_TRANS: Attagene TRANS-FACTORIAL HepG2 Assay for Farnesoid X Receptor (FXR) (AID 2282979; active means hit-call score of the fitted dose curve at least 0.9, where 1 is the maximum;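 further: hits raise reporter mRNA above DMSO so AC50 marks FXR activation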); settings: HepG2 Attagene TRANS FXR-GAL4 reporter transcription
Bile acid receptor (Homo sapiens), sequence (Q96RI1 whole entry, looked up, the tested form may be a part): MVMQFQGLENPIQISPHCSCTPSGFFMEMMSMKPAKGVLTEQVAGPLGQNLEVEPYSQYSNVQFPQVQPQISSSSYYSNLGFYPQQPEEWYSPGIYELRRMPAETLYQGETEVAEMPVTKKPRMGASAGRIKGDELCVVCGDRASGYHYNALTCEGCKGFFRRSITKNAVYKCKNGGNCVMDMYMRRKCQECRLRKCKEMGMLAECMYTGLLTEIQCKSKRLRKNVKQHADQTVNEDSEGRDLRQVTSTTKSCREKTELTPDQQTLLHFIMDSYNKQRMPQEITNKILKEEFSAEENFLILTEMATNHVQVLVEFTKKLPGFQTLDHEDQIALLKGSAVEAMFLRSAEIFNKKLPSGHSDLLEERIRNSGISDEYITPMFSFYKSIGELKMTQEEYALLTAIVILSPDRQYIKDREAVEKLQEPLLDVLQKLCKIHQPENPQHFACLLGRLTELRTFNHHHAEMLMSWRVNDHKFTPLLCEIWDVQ
Procedure, shortened: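 After 24 h chemical treatment of transfected HepG2 cells, GAL4-UAS reporter transcripts driven by an exogenous FXR-GAL4 fusion were measured by RT-PCR and capillary electrophoresis. Increases over DMSO were fitted.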

[15] = ATG_GAL4_TRANS: Attagene TRANS-FACTORIAL HepG2 Assay for GAL4 (Internal Marker) (AID 2282976; active means hit-call score of the fitted dose curve at least 0.9, where 1 is the maximum); settings: HepG2 Attagene TRANS GAL4 internal marker reporter
Procedure, shortened: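 Liver HepG2 line bearing multiplexed GAL4-UAS reporter constructs; 24 h chemical treatment. Transcripts were quantified as fluorescent fragments on capillary electrophoresis after RT-PCR and HpaI cut, with activity fitted upward from DMSO.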

[16] = ATG_M_06_TRANS: Attagene TRANS-FACTORIAL HepG2 Assay for M06 Transcription Factor (Internal Marker) (AID 2282983; active means hit-call score of the fitted dose curve at least 0.9, where 1 is the maximum); settings: HepG2 Attagene TRANS M06 internal marker reporter
Procedure, shortened: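 Multi-reporter-transfected HepG2, 24 h treatment; reporter transcripts quantified via RT-PCR, primer-extension labelling and CE. DMSO-normalized gain-of-signal fit.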

Measured: AC50

C[C@H]1O[C@@H](O[C@H]2[C@@H](O)C[C@H](O[C@H]3[C@@H](O)C[C@H](O[C@H]4CC[C@@]5(C)[C@H](CC[C@@H]6[C@@H]5C[C@@H](O)[C@]5(C)[C@@H](C7=CC(=O)OC7)CC[C@]65O)C4)O[C@@H]3C)O[C@@H]2C)C[C@H](O)[C@@H]1O
active: [3] 226 nM | [4] 141 nM | [12] 428 nM | [13] 3.12 nM
not listed: [14] | [15] | [16]
inactive: all other assays above

CCc1cc(C(C)(C)C)c(O)c(C(C)(C)C)c1
active: [11] 11400 nM
not listed: [9] | [15] | [16]
inactive: all other assays above

CCCC(O)C(O)CO (centres undefined)
inactive: [1] | [2] | [3] | [4] | [5] | [8] | [9] | [12] | [13]

C[Si](C)(C)O[Si](C)(C)C
not listed: [6] | [11] | [16]
inactive: all other assays above

Cc1ccc(S(N)(=O)=O)cc1
not listed: [5] | [8] | [11]
inactive: all other assays above

CCOC(=O)C1OC1c1ccccc1 (centres undefined)
not listed: [7] | [8] | [9] | [14]
inactive: all other assays above

Nc1ccc2cc(S(=O)(=O)O)cc(O)c2c1N=Nc1ccccc1C(F)(F)F
not listed: [15] | [16]
inactive: all other assays above

CC(C)(C)c1ccc(C(=O)O)cc1
inactive: [1] | [2] | [3] | [4] | [5] | [15] | [12] | [13]

O=P(O)(O)O
not listed: [7] | [8] | [10] | [14]
inactive: all other assays above

CC=CC=CCOC(=O)C(C)C
not listed: [7] | [13] | [14] | [16]
inactive: all other assays above

CCCCCCCCCC(C)C=O (centres undefined)
not listed: [8] | [9] | [11] | [14] | [15] | [16]
inactive: all other assays above
